This note sets out measurements from PubChem BioAssay (NCI).

Among the test systems are HCT-15 colon; HT29 colon; SNB-75 CNS; SNB-19 CNS; U251 CNS; PC-3 prostate; SK-MEL-5 melanoma; UACC-62 melanoma; LOX IMVI melanoma; SK-MEL-28 melanoma; SK-MEL-2 melanoma; EKVX NSCLC; SN12C renal; UO-31 renal; TK-10 renal; ACHN renal; CAKI-1 renal; A498 renal; CCRF-CEM leukemia.
Common to all, as to assay: NCI-60 one-dose screen, 48 h (100 = growth as untreated, 0 = no growth, -100 = all killed)
What all share (settings): 10 µM

This is part of a sample that, as a whole, favours compounds with a hit. Of some 83,000 tested, about 20% had one in any assay.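 Percent growth is the endpoint: 0 to 100 indicates growth inhibition (40 means 60% inhibition), 0 means no net growth, and negative values indicate cell death.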 Unmarked numbers belong to inactive results. Activity calls are given as the source filed them. The calls were made as follows: active = growth percent below 10; inactive = the rest.

On to `C=C(C)[C@@H]1CC[C@]2(C(=O)OC)CC[C@]3(C)[C@H](CC[C@@H]4[C@@]5(C)CC[C@H](N)C(C)(C)[C@@H]5CC[C@]43C)[C@@H]12`, for which the growth in the test with HCT-15 colon is -97.2% (active); in the test on HT29 colon it was -70.6% (active); in the test on SNB-75 CNS it was -91.5% (active); in the test on SNB-19 CNS, -99.3% (active); in the test on U251 CNS it was -85.4% (active); with PC-3 prostate, -28.2% (active). Also, the growth was -54.9% (active) in the test with SK-MEL-5 melanoma; -97.9% (active) in the test with UACC-62 melanoma; -98.4% (active) in the test on LOX IMVI melanoma; -100% (active) with SK-MEL-28 melanoma; -75.3% (active) with SK-MEL-2 melanoma; -95.7% (active) in the test on EKVX NSCLC. In addition, the growth in the test on SN12C renal is -92.8% (active); in the test on UO-31 renal, -100% (active); in the test with TK-10 renal, -87.8% (active); in the test with ACHN renal, -100% (active); with CAKI-1 renal it was -99.9% (active); in the test on A498 renal, -91.6% (active). Further, the growth in the test with CCRF-CEM leukemia was -52.3% (active).
As for `CCC(C)S(=O)(=O)c1oc(-c2ccc(C)cc2)nc1S(=O)(=O)c1ccccc1` (configuration not stated), the growth in the test on HCT-15 colon is -72.2% (active); in the test on HT29 colon, -71.5% (active); in the test on SNB-75 CNS, 3.57% (active); in the test on SNB-19 CNS, 0.128% (active); in the test with U251 CNS, -95.9% (active); in the test with PC-3 prostate it was -60.5% (active). For the same compound, the growth was -86.5% (active) with SK-MEL-5 melanoma; -94.2% (active) in the test on UACC-62 melanoma; -94% (active) in the test on LOX IMVI melanoma; -99.8% (active) in the test on SK-MEL-28 melanoma; -94.9% (active) with SK-MEL-2 melanoma; -61% (active) with EKVX NSCLC. The growth in the test on SN12C renal is -85.6% (active); with UO-31 renal it was -100% (active); in the test on TK-10 renal, -99.5% (active); with ACHN renal, -100% (active); with CAKI-1 renal, -100% (active); in the test on A498 renal, 109%. The growth in the test with CCRF-CEM leukemia is -46% (active).
Turning to `CC(=C(c1ccc(OCCN2CCCCC2)cc1)c1ccc(OCCN2CCCCC2)cc1)c1ccccc1`, the growth in the test with HCT-15 colon was -0.0525% (active); in the test on HT29 colon, -26.2% (active); in the test on SNB-75 CNS, 84.1%; in the test on SNB-19 CNS, 38.7%; with U251 CNS, 1.29% (active); in the test with PC-3 prostate it was 47.5%. Also, the growth in the test on SK-MEL-5 melanoma is -90.9% (active); in the test on UACC-62 melanoma it was -79% (active); with LOX IMVI melanoma, -96.6% (active); with SK-MEL-28 melanoma, -93.9% (active); in the test on SK-MEL-2 melanoma, 20.2%; with EKVX NSCLC, 73.6%. Moreover, the growth is 68.6% in the test with SN12C renal; 2.17% (active) in the test on UO-31 renal; 70.4% in the test with TK-10 renal; 12.7% in the test with ACHN renal; 33.7% with CAKI-1 renal; 136% in the test with A498 renal. In the test with CCRF-CEM leukemia, the growth was -19.2% (active).
Consider `COc1ccc2[nH]c(O)c(N=NC(=O)COc3ccc(NC(=O)Nc4ccc(Cl)cc4)cc3)c2c1`, for which the growth in the test on HCT-15 colon is 99.5%; in the test with HT29 colon, 8.21% (active); in the test with SNB-75 CNS, 42.8%; in the test with SNB-19 CNS it was 3.67% (active); with U251 CNS, -87.2% (active); with PC-3 prostate it was 18%. For the same compound, the growth in the test on SK-MEL-5 melanoma is 32.2%; with UACC-62 melanoma, -30.2% (active); in the test on LOX IMVI melanoma, -59.7% (active); with SK-MEL-28 melanoma it was -72.3% (active); in the test with SK-MEL-2 melanoma it was -8.16% (active); with EKVX NSCLC, 84.8%. Besides, the growth was 15.9% in the test with SN12C renal; 90.3% in the test with UO-31 renal; 106% in the test on TK-10 renal; 100% in the test with ACHN renal; 99.7% in the test on CAKI-1 renal; 135% in the test with A498 renal. In addition, the growth in the test on CCRF-CEM leukemia is 8.83% (active).
For the compound `C=C(C)[C@@H]1CC[C@]2(C)[C@H](CC=C3[C@@H]4CC(C)(C)CC[C@]4(C(=O)N4CCOCC4)CC[C@]32C)[C@@]1(C)CCCN`, the growth is -83.6% (active) with HCT-15 colon; -91% (active) in the test on HT29 colon; -91.2% (active) in the test with SNB-75 CNS; -93.7% (active) with SNB-19 CNS; -81.2% (active) in the test on U251 CNS; -79.8% (active) in the test on PC-3 prostate. The growth in the test on SK-MEL-5 melanoma was -96.5% (active); in the test on UACC-62 melanoma it was -93.8% (active); with LOX IMVI melanoma, -81.7% (active); in the test with SK-MEL-28 melanoma it was -97% (active); in the test with SK-MEL-2 melanoma it was -92.1% (active); with EKVX NSCLC, -84.1% (active). For the same compound, the growth in the test with SN12C renal was -89.1% (active); in the test on UO-31 renal, -100% (active); in the test on TK-10 renal, -95.7% (active); in the test on ACHN renal, -100% (active); in the test with CAKI-1 renal, -96.3% (active); in the test with A498 renal, -89.5% (active). Moreover, the growth in the test on CCRF-CEM leukemia is -57.2% (active).
On to `CCN1CCN(c2ccc(NC(=O)Nc3ccc4c(c3F)CCN4c3ccnc(C(=O)NC)c3)cc2C(F)(F)F)CC1`, for which the growth in the test with HCT-15 colon was -91.1% (active); in the test with HT29 colon, -79% (active); in the test with SNB-75 CNS, -80.8% (active); in the test with SNB-19 CNS, -84.3% (active); in the test on U251 CNS, -93.8% (active); with PC-3 prostate it was 23.4%. Moreover, the growth with SK-MEL-5 melanoma was -100% (active); in the test on UACC-62 melanoma, 95.8%; in the test with LOX IMVI melanoma it was -99.9% (active); in the test on SK-MEL-28 melanoma it was -83.6% (active); with SK-MEL-2 melanoma, 99.6%; in the test on EKVX NSCLC it was -76.9% (active). The growth was 104% in the test on SN12C renal; 85.3% in the test with UO-31 renal; 118% in the test with TK-10 renal; 54.9% in the test with ACHN renal; -87.9% (active) in the test on CAKI-1 renal; 142% in the test on A498 renal. For the same compound, the growth in the test on CCRF-CEM leukemia is -42.3% (active).
As for `CN1CCN(c2ccc(Nc3nc(NCCCNC(=O)c4ccccc4)c4sccc4n3)cc2)CC1`, the growth with HCT-15 colon was 12.3%; in the test on HT29 colon it was 14.6%; with SNB-75 CNS, 110%; in the test on SNB-19 CNS, 95.5%; with U251 CNS, 22.8%; in the test on PC-3 prostate, 56.8%. The growth in the test with SK-MEL-5 melanoma was 64.9%; with UACC-62 melanoma, 84.6%; in the test on LOX IMVI melanoma, 16%; in the test with SK-MEL-28 melanoma, 73.3%; in the test with SK-MEL-2 melanoma it was 114%; with EKVX NSCLC, 89.9%. Also, the growth in the test on SN12C renal is 84.4%; with UO-31 renal, 74.9%; with TK-10 renal it was 117%; in the test on ACHN renal, 60.1%; with CAKI-1 renal it was 72.5%; with A498 renal, 141%. Also, in the test with CCRF-CEM leukemia, the growth is 25.2%.
Turning to `Cc1ccc(-c2nc3ccc(C(=O)N=Nc4c(O)[nH]c5ccc(Br)cc45)cc3[nH]2)cc1`, the growth in the test on HCT-15 colon was 96.6%; with HT29 colon, 47.9%; in the test with SNB-75 CNS, 107%; in the test on SNB-19 CNS, 46.1%; in the test on U251 CNS, -76% (active); in the test on PC-3 prostate, 62.6%. In addition, the growth is 84.1% with SK-MEL-5 melanoma; 98% in the test on UACC-62 melanoma; -27.8% (active) in the test on LOX IMVI melanoma; 99.3% with SK-MEL-28 melanoma; 113% in the test with SK-MEL-2 melanoma; 94.9% with EKVX NSCLC. The growth in the test with SN12C renal is 95.3%; in the test on UO-31 renal it was 80.3%; with TK-10 renal it was 114%; in the test with ACHN renal, 101%; in the test on CAKI-1 renal it was 92.7%; with A498 renal it was 137%. The growth in the test on CCRF-CEM leukemia is 34.7%.
